# Source: ChEMBL document CHEMBL1961873, “Compounds: GSK PKIS; Assays: Nanosyn kinase panel” (2012)
# Molecular target: Tyrosine-protein kinase Fyn (Homo sapiens) (UniProt P06241)
# Conditions: at 1 µM
# Chain of Tyrosine-protein kinase Fyn (Homo sapiens) (P06241 2-537 limits assumed): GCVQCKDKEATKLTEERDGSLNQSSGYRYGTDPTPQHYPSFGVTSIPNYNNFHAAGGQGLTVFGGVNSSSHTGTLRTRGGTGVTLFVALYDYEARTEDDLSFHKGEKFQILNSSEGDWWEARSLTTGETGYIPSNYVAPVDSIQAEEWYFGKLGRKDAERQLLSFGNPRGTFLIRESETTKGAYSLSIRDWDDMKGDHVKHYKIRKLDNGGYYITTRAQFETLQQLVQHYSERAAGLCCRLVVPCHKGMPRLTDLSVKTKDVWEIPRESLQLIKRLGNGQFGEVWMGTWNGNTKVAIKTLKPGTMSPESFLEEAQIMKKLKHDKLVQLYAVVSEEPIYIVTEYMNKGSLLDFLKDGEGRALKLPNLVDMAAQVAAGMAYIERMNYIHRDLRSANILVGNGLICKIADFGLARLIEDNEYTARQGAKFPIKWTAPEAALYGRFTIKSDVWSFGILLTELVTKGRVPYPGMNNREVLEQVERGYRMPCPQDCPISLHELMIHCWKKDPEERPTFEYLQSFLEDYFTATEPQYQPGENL
row,Compound,inhibition [%]
1,N#Cc1c(NC(=O)c2cccc3ccccc23)sc2c1CCCC2,4.04
2,CCn1c(-c2nonc2N)nc2cncc(C(=O)N3CCNCC3)c21,2.87
3,NS(=O)(=O)c1cccc(-c2ccc3c(NC(=O)C4CC4)n[nH]c3c2)c1,2.4
4,CC1=C(C(=O)Nc2ccc3[nH]ncc3c2)C(c2ccc3ccccc3c2)CC(=O)N1 (stereo not drawn),1.8
5,Cc1nnc(-c2ccc(C)c(-c3ccc(C(=O)Nc4cccc(C#N)c4)cc3)c2)o1,3.47
6,Cc1nn(C)c2cc(N(C)c3ccnc(Nc4cccc(S(N)(=O)=O)c4)n3)ccc12,28.7
7,CS(=O)(=O)CCN(CC#N)Cc1ccc(-c2ccc3ncnc(Nc4ccc(OCc5cccc(F)c5)c(Cl)c4)c3c2)o1,-3.53
8,NC(=O)c1cccc(Nc2nccc(Nc3cccc4[nH]ncc34)n2)c1,96.1
9,COc1cc2ncn(-c3cc(OCc4ccccc4Cl)c(C(N)=O)s3)c2cc1OC,23.5
10,Cc1cccc(-c2n[nH]cc2-c2ccc3ncccc3n2)n1,6.38
11,CCn1c(-c2nonc2N)nc2ccncc21,-0.65
12,COc1cc2ncn(-c3cc(OCc4ccccc4C(F)(F)F)c(C(N)=O)s3)c2cc1OC,9.2
13,NCc1ccc(-c2nc(-c3ccc(Cl)c(O)c3)c(-c3ccncc3)[nH]2)cc1,31.8
14,CCN1CCC(CC(=O)Nc2n[nH]c3nc(-c4cccs4)c(Br)cc23)CC1,-1.4
15,Nc1nc(-c2ccc3c(c2)C(=Cc2cc(Br)c(O)c(Br)c2)C(=O)N3)cs1,8.82
16,COc1ccc(-c2nn3ncccc3c2-c2ccnc(Nc3ccc(Cl)c(C(F)(F)F)c3)n2)cc1,6.37
17,COc1ccc(COc2ccc(Cc3cnc(N)nc3N)cc2OC)cc1,1.28

row,Compound,inhibition [%]
1,[O-][S+]1CCN(Cc2ccc(-c3ccc4ncnc(Nc5ccc(OCc6ccccc6)c(F)c5)c4c3)o2)CC1,9.16
2,CC(C)=Cc1cccc2c1/C(=N/Nc1ccc(S(N)(=O)=O)cc1)C(=O)N2,27.3
3,Nc1ncnc2occ(-c3ccc(NC(=O)Nc4cc(C(F)(F)F)cc(C(F)(F)F)c4)cc3)c12,10.3
4,COc1cc(C)c(NC(=O)CN(C)C)cc1Nc1nc(Nc2cccc(F)c2C(N)=O)c2cc[nH]c2n1,2.42
5,COC(=O)Nc1nc2cc(Oc3ccc(NC(=O)Nc4cccc(C(=O)O)c4)cc3)ccc2[nH]1,0.19
6,CS(=O)(=O)Nc1ccc(N/C=C2\C(=O)Nc3ccccc32)cc1,4.85
7,CC(=O)Nc1cccc(C#Cc2cncnc2Nc2ccc(OCc3cccc(F)c3)c(Cl)c2)n1,2.69
8,CN(C)c1cc2c(Nc3ccc4nc(Cc5ccccc5)[nH]c4c3)ncnc2cn1,27.7
9,COc1ccc(-c2ccncc2)cc1C(N)=O,3.66
10,O=C(Nc1n[nH]c2nc(-c3ccco3)c(Br)cc12)C1CC1,1.8
11,CS(=O)(=O)CCNCc1ccc(-c2ccc3ncnc(Nc4ccc(OCc5cccc(F)c5)c(C(F)(F)F)c4)c3c2)o1,2.37
12,CCn1c(-c2nonc2N)nc2c(C#CC(C)(C)O)nc(CN3CCCC3)cc21,3.44
13,CCn1c(-c2nonc2N)nc2c(N3CCCC3)nccc21,0.7
14,CCc1cccc(NC(=O)Nc2ccc(Oc3ccc4nc(NC(=O)OC)[nH]c4c3)cc2)c1,4.72
15,O=C1Nc2ccc(C(=O)c3ccco3)cc2C1=Cc1cc(Cl)c(O)c(Cl)c1,20.7
16,CS(=O)(=O)CCNCc1nc(-c2ccc3ncnc(Nc4ccc(F)c(Cl)c4)c3c2)cs1,3.55
17,Fc1cccc(COc2ccc(Nc3ncnc4cc(-c5ccc[nH]5)sc34)cc2Cl)c1,4.86

# Molecular target: Tyrosine-protein kinase HCK (Homo sapiens) (UniProt P08631);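 note: values are mean inhibition of HCK, taken from the GSK_PKIS kinase profiling screen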
# Conditions: at 0.1 µM
# Chain of Tyrosine-protein kinase HCK (Homo sapiens) (P08631 2-526 limits assumed): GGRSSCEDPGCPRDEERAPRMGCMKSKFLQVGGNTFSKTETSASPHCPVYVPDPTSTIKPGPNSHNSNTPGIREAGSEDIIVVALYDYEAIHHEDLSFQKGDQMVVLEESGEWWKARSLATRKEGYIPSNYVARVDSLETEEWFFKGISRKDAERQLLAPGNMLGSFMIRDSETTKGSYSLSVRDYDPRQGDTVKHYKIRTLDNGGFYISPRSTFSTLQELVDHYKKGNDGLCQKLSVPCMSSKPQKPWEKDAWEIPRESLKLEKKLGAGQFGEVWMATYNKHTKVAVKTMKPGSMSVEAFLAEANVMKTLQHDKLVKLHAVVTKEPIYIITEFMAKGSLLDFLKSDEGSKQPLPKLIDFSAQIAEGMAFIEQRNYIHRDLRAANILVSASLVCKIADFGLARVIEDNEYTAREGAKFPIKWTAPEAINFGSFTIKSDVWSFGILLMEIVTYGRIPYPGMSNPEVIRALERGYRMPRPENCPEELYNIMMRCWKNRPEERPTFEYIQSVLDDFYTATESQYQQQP
row,Compound,inhibition [%]
1,N#Cc1c(NC(=O)c2cccc3ccccc23)sc2c1CCCC2,4.79
2,CCn1c(-c2nonc2N)nc2cncc(C(=O)N3CCNCC3)c21,6.76
3,NS(=O)(=O)c1cccc(-c2ccc3c(NC(=O)C4CC4)n[nH]c3c2)c1,-0.53
4,CC1=C(C(=O)Nc2ccc3[nH]ncc3c2)C(c2ccc3ccccc3c2)CC(=O)N1 (stereo not drawn),4.76
5,Cc1nnc(-c2ccc(C)c(-c3ccc(C(=O)Nc4cccc(C#N)c4)cc3)c2)o1,4.32
6,Cc1nn(C)c2cc(N(C)c3ccnc(Nc4cccc(S(N)(=O)=O)c4)n3)ccc12,12.8
7,CS(=O)(=O)CCN(CC#N)Cc1ccc(-c2ccc3ncnc(Nc4ccc(OCc5cccc(F)c5)c(Cl)c4)c3c2)o1,2.47
8,NC(=O)c1cccc(Nc2nccc(Nc3cccc4[nH]ncc34)n2)c1,64
9,COc1cc2ncn(-c3cc(OCc4ccccc4Cl)c(C(N)=O)s3)c2cc1OC,4.09
10,Cc1cccc(-c2n[nH]cc2-c2ccc3ncccc3n2)n1,0.57
11,CCn1c(-c2nonc2N)nc2ccncc21,3.79
12,COc1cc2ncn(-c3cc(OCc4ccccc4C(F)(F)F)c(C(N)=O)s3)c2cc1OC,8.32
13,NCc1ccc(-c2nc(-c3ccc(Cl)c(O)c3)c(-c3ccncc3)[nH]2)cc1,12.9
14,CCN1CCC(CC(=O)Nc2n[nH]c3nc(-c4cccs4)c(Br)cc23)CC1,-0.44
15,Nc1nc(-c2ccc3c(c2)C(=Cc2cc(Br)c(O)c(Br)c2)C(=O)N3)cs1,-1.41
16,COc1ccc(-c2nn3ncccc3c2-c2ccnc(Nc3ccc(Cl)c(C(F)(F)F)c3)n2)cc1,1.57
17,COc1ccc(COc2ccc(Cc3cnc(N)nc3N)cc2OC)cc1,3.28

row,Compound,inhibition [%]
1,[O-][S+]1CCN(Cc2ccc(-c3ccc4ncnc(Nc5ccc(OCc6ccccc6)c(F)c5)c4c3)o2)CC1,3.37
2,CC(C)=Cc1cccc2c1/C(=N/Nc1ccc(S(N)(=O)=O)cc1)C(=O)N2,2.33
3,Nc1ncnc2occ(-c3ccc(NC(=O)Nc4cc(C(F)(F)F)cc(C(F)(F)F)c4)cc3)c12,6.07
4,COc1cc(C)c(NC(=O)CN(C)C)cc1Nc1nc(Nc2cccc(F)c2C(N)=O)c2cc[nH]c2n1,4.13
5,COC(=O)Nc1nc2cc(Oc3ccc(NC(=O)Nc4cccc(C(=O)O)c4)cc3)ccc2[nH]1,0.97
6,CS(=O)(=O)Nc1ccc(N/C=C2\C(=O)Nc3ccccc32)cc1,-0.18
7,CC(=O)Nc1cccc(C#Cc2cncnc2Nc2ccc(OCc3cccc(F)c3)c(Cl)c2)n1,-0.02
8,CN(C)c1cc2c(Nc3ccc4nc(Cc5ccccc5)[nH]c4c3)ncnc2cn1,11.5
9,COc1ccc(-c2ccncc2)cc1C(N)=O,6.67
10,O=C(Nc1n[nH]c2nc(-c3ccco3)c(Br)cc12)C1CC1,5.5
11,CS(=O)(=O)CCNCc1ccc(-c2ccc3ncnc(Nc4ccc(OCc5cccc(F)c5)c(C(F)(F)F)c4)c3c2)o1,5.21
12,CCn1c(-c2nonc2N)nc2c(C#CC(C)(C)O)nc(CN3CCCC3)cc21,-1.79
13,CCn1c(-c2nonc2N)nc2c(N3CCCC3)nccc21,-0.01
14,CCc1cccc(NC(=O)Nc2ccc(Oc3ccc4nc(NC(=O)OC)[nH]c4c3)cc2)c1,4.76
15,O=C1Nc2ccc(C(=O)c3ccco3)cc2C1=Cc1cc(Cl)c(O)c(Cl)c1,5.82
16,CS(=O)(=O)CCNCc1nc(-c2ccc3ncnc(Nc4ccc(F)c(Cl)c4)c3c2)cs1,4.76
17,Fc1cccc(COc2ccc(Nc3ncnc4cc(-c5ccc[nH]5)sc34)cc2Cl)c1,3.68
